Records with an inconclusive call do not appear. A call without a number means that no potency is given here. The source made the active and inactive calls. Calls follow the shape of the dose curve; as a rule, active = well fitted activation curve with a large enough effect in the repeat runs; inconclusive = weak or mixed curves; inactive = flat fitted curve, though single readings scatter.
Experiment: A CellTox Green Cytotoxicity Assay to monitor cytotoxicity in HEK293 cells - 8 hour (AID 1224884); also: nearly all actives have a fitted effect of over 35% in size
Conditions: CellTox Green fluorescence; series mostly up to 76.8 µM
From the text: National Center for Advancing Translational Sciences [NCATS]
NIH Chemical Genomics Center [NCGC]
U.S. Environmental Protection Agency [EPA]
National Institutes of Environmental Health Sciences [NIEHS]
National Toxicology Program [NTP]
Cell-based models are critical for drug discovery. Determining the natural cytotoxic effects resulting from test compounds is an essential research activity. A CellTox Green Cytotoxicity Assay to monitor cytotoxicity in real time of continues cell culture during 40 hours of the compound treatment was used to screen Tox21 10K library compounds in Hek293 cells. CellTox Green Cytotoxicity Assay is a nonlytic, homogeneous, biofluorescent method to measure cytotoxicity in cell culture after experimental manipulation. The assay system uses a proprietary asymmetric cyanine dye that is excluded from viable cells but preferentially stains the dead cell's DNA. […] Viable cells produce no appreciable increases in fluorescence. Therefore, the fluorescence signal produced by the binding interaction with dead cell DNA is proportional to cytotoxicity.
The mixture of Hek293 cell suspension and reagents were dispensed at 600cells/6 ul/well in 1536-well tissue culture treated black solid bottom plates using a Multidrop dispenser. After the assay plates were incubated at a 37 C/5% CO2 incubator for 5 hours, 23 nL of compounds dissolved in DMSO, positive and negative controls was transferred to the assay plate by a pintool work station. The plates were incubated at 37 C for 40 hours. The fluorescence intensity were measured at 0h, 8h, 16h, 24h, 32h and 40h time points using ViewLux plate reader during compound treatment.
Potency is read from the fitted curve at half-maximal effect.

Q: With `C=C(C)[C@@H]1CCC2=CCC[C@@H](C)[C@]2(C)C1` as the molecule, how does the Potency read?
A: inactive

Q: For `CCOC(=O)c1ccc(OCCN2C[C@H](O)[C@@H](O)[C@H](O)[C@H]2CO)cc1`, which Potency is on record?
A: inactive

Q: For `O=c1cc(-c2ccccc2)oc2cc(O)cc(O)c12`, which Potency is on record?
A: inactive

Q: Which Potency does the source give for `CC(=O)c1cc2ccccc2s1` here?
A: inactive

Q: For `CC(=O)Oc1ccc([N+](=O)[O-])cc1CCl`, which Potency is on record?
A: inactive

Q: With `C=C(C)C(=O)OCCCCCCCCCCCCC` as the molecule, how does the Potency read?
A: inactive

Q: With `O=C(/C=C/c1ccc(O)c(O)c1)O[C@@H]1C[C@@](OC(=O)/C=C/c2ccc(O)c(O)c2)(C(=O)O)C[C@@H](O)[C@@H]1O` as the molecule, how does the Potency read?
A: inactive

Q: With `CCCCCC#CC(=O)OC` as the molecule, how does the Potency read?
A: inactive

Q: Which Potency does the source give for `CCOC(=O)c1ccc(O)c(O)c1` here?
A: inactive

Q: With `CC(C)Nc1cccnc1N1CCN(C(=O)c2cc3cc(NS(C)(=O)=O)ccc3[nH]2)CC1` as the molecule, how does the Potency read?
A: inactive

Q: With `CC(=O)[C@H]1[C@H](C#N)C[C@H]2[C@@H]3CC=C4C[C@@H](O)CC[C@]4(C)[C@H]3CC[C@@]21C` as the molecule, how does the Potency read?
A: inactive

Q: Which Potency does the source give for `O=C1c2ccccc2C(=O)C1(O)O` here?
A: inactive

Q: For `CC(C)C=O`, which Potency is on record?
A: inactive

Q: For `CCN(CC)CCNC(=O)COc1ccc(OC)cc1`, which Potency is on record?
A: inactive

Q: For `Cc1ccc(CO)cc1`, which Potency is on record?
A: inactive

Q: With `CCCCN(CCN(CCCC)C(=O)N1CCOCC1)C(=O)N1CCOCC1` as the molecule, how does the Potency read?
A: inactive

Q: Which Potency does the source give for `C[C@@H]1CN(CCCn2c3ccccc3c3ccccc32)C[C@H](C)N1` here?
A: 23.9 µM (active)

Q: Which Potency does the source give for `O=C(O)CCC(=O)C(=O)O` here?
A: inactive

Q: With `O=C(OCC(O)CO)c1ccccc1Nc1ccnc2cc(Cl)ccc12` (stereo not given) as the molecule, how does the Potency read?
A: inactive

Q: Which Potency does the source give for `O=C1C(=O)c2ccccc2C(O)=C1C1CCC(c2ccc(Cl)cc2)CC1` (stereo not given) here?
A: inactive

Q: For `CCOC(=O)OC(C)OC(=O)[C@@H]1N2C(=O)[C@@H](NC(=O)[C@H](N)c3ccccc3)[C@H]2SC1(C)C` (stereo not given in full), which Potency is on record?
A: inactive

Q: For `Brc1cc2ccccc2c2ccccc12`, which Potency is on record?
A: inactive

Q: With `COC(=O)CS` as the molecule, how does the Potency read?
A: inactive

Q: With `Oc1c(I)cc(I)c2cccnc12` as the molecule, how does the Potency read?
A: inactive

Q: With `NCCNCCO` as the molecule, how does the Potency read?
A: inactive

Q: Which Potency does the source give for `CC(C)=CC(=O)C=C(C)C` here?
A: inactive

Q: For `O=c1[nH]c2ccc(Cl)cc2o1`, which Potency is on record?
A: inactive

Q: For `O=C(CCCN1CC=C(n2c(=O)[nH]c3ccccc32)CC1)c1ccc(F)cc1`, which Potency is on record?
A: inactive

Q: Which Potency does the source give for `C[C@H]1c2cccc(O)c2C(O)=C2C(=O)[C@]3(O)C(O)=C(C(N)=O)C(=O)[C@@H](N(C)C)[C@@H]3[C@@H](O)[C@@H]21` here?
A: inactive

Q: For `CCCCOc1ccc(OCCCN2CCOCC2)cc1`, which Potency is on record?
A: inactive

Q: With `O=C1c2ccccc2C(=O)N1CCc1noc(-c2ccc(CN3CCCCCC3)s2)n1` as the molecule, how does the Potency read?
A: 35.7 µM (active)

Q: With `O=[N+]([O-])c1ccc(O/N=C/c2cc(Br)c(O)c(Br)c2)c([N+](=O)[O-])c1` as the molecule, how does the Potency read?
A: inactive

Q: With `CC(C)C[C@H](NC(=O)[C@H](CCc1ccccc1)NC(=O)CN1CCOCC1)C(=O)N[C@@H](Cc1ccccc1)C(=O)N[C@@H](CC(C)C)C(=O)[C@@]1(C)CO1` as the molecule, how does the Potency read?
A: inactive

Q: With `CO[C@]1(NC(=O)CSC(F)F)C(=O)N2C(C(=O)O)=C(CSc3nnnn3CCO)CO[C@H]21` as the molecule, how does the Potency read?
A: inactive

Q: Which Potency does the source give for `Clc1ccc(Nc2nnc(Cc3ccncc3)c3ccccc23)cc1` here?
A: inactive

Q: With `COc1cc(C(=O)NC2CCN(C)CC2)ccc1Nc1ncc2c(n1)N(C1CCCC1)CC(F)(F)C(=O)N2C` as the molecule, how does the Potency read?
A: 17.9 µM (active)

Q: For `CN1CC(=O)N2[C@H](c3ccc4c(c3)OCO4)c3[nH]c4ccccc4c3C[C@@H]2C1=O`, which Potency is on record?
A: inactive

Q: For `CCOC(C)=O`, which Potency is on record?
A: inactive

Q: With `OC1(c2ccccc2)CCNCC1` as the molecule, how does the Potency read?
A: inactive

Q: For `Cc1ccc(Cl)c(Nc2ccccc2C(=O)O)c1Cl`, which Potency is on record?
A: inactive

Reference: PubChem BioAssay (Tox21)
